In PubChem BioAssay:

assay: modulators of S6 phosphorylation in cells, primary screen, cell-based, A549, cytoblot, luminescence, serum-stimulated (AID 1158); settings: A549 phospho-S6 cytoblot, 5 h, higher = more signal;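 also: serum-stimulated A549 lung adenocarcinoma cells; signal is phosphorylated S6 detected by cytoblot immunostaining with HRP secondary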

Row | SMILES | z-score
1 | COCCOC(=O)N1C(=O)[C@@]2(c3ccccc31)[C@H](c1ccc(OCCO)cc1)N1[C@H](c3ccccc3)[C@H](c3ccccc3)OC(=O)[C@H]1[C@@H]2C(=O)N1CCCCCCC1 | -0.0785
2 | CCCCCN1CC=CC23O[C@@H]4/C=C\CCC(C)OC(=O)C4[C@H]2C(=O)N(CCCCCCO)[C@@H]3C1=O (stereo not given in full) | 2.19
3 | COCCOC(=O)N1C(=O)[C@@]2(c3ccccc31)[C@H](c1ccccc1OCCO)N1[C@H](c3ccccc3)[C@H](c3ccccc3)OC(=O)[C@H]1[C@@H]2C(=O)N1CCCCCCC1 | -0.37
4 | C=C[C@@H](OC)[C@H](OC(=O)Nc1ccc(SC)cc1)c1ccc(OCCO)cc1 | 0.285
5 | COC(=O)[C@@]1(Cc2ccc(F)cc2)[C@H]2c3cc(C(=O)N(C)C)n(Cc4c(CO)[nH]cc(C)c4=O)c3C[C@H]2CN1C(=O)c1ccccc1 | -0.122
6 | Cc1ccccc1C(O)C1C=CC2C(=O)N(c3ccccc3)C(=O)C2N1Nc1ccc([N+](=O)[O-])cc1 (stereo not given) | -0.483
7 | COc1cc(NN2C(C(O)c3cc(OC)c(OC)c(OC)c3)C=CC3C(=O)N(c4ccccc4)C(=O)C32)cc(OC)c1OC (stereo not given) | 1.07
8 | C=CCC(OC(C)=O)[C@@H]1[C@@H](N(Cc2cccc3ccccc23)C(=O)c2cccc3ccccc23)c2cc(OCCCO)ccc2N1C(=O)c1ccc2ccccc2c1 (stereo not given in full) | 0.914
9 | COC(=O)[C@@]1(Cc2ccccc2)[C@H]2c3cc(C(=O)N4CCCC4)n(CCSCCO)c3C[C@H]2CN1C(=O)c1ccccc1 | -0.653
10 | Cc1cccc([C@H]2C[C@H]3C(I)=C[C@@H]2C(=O)[C@]32CO2)c1 | 0.0314
11 | O=C1C2C=CC(C(O)C=Cc3ccc([N+](=O)[O-])cc3)N(Nc3ccccc3)C2C(=O)N1c1ccccc1 (stereo not given) | -0.914
12 | CC(=O)NCCCC[C@@H]1NC(=O)[C@H]2C[C@@H](C(=O)NCCCCCNC(=O)CS)[C@@H](c3cccc(OCCO)c3)N2C1=O | 0.0439
13 | C=C[C@H](C)[C@H](OC(=O)Nc1ccc(OC)cc1)c1ccc(OCCO)cc1 | -0.196
14 | CCOC(=O)C[C@H]1[C@H](OC(=O)c2ccc(C(=O)c3ccccc3)cc2)[C@@H](NC(=O)CC(C)C)c2cc(OCCCO)ccc2N1C(=O)Cc1ccc(OC)cc1 | -0.174
15 | Cc1ccccc1C(O)C1C=CC2C(=O)NC(=O)C2N1Nc1ccc(Cl)cc1Cl (stereo not given) | -0.649
16 | COc1cc2c(cc1O)C(c1ccc(CN3CCCC3)cc1)N(C)CC2 (stereo not given) | -0.364
17 | COc1ccc([Si](C)(C)[C@@H]2[C@@H](CCn3cc([C@H](O)c4ccccc4)nn3)O[C@]3(C(=O)N(Cc4cccc(N5C(=O)c6cccc7cccc5c67)c4)c4ccccc43)[C@H]2C)cc1 | -0.256
18 | CC(C)(C)OC(=O)CC[C@]1(C(=O)N2CCCCC2)COC(c2ccc(OCCCO)cc2)=N1 | -0.515
19 | COCCOC(=O)N1C(=O)[C@@]2(c3cc(C#CC4=CCCCC4)ccc31)[C@H](c1ccc(O)cc1)N1[C@H](c3ccccc3)[C@H](c3ccccc3)OC(=O)[C@H]1[C@@H]2C(=O)NC[C@H](O)c1ccccc1 | -0.147
20 | CN(C)CCCCCCNC(=O)[C@@H]1C[C@@H]2C(=O)N[C@@H](CCCCN)C(=O)N2[C@@H]1c1ccc(O)cc1 | 1.32
21 | Cc1ccc(N2C(=O)c3ccccc3[C@](C)(C(=O)NCc3ccccc3)[C@@H]2c2ccc(CO)cc2)nc1 | 0.389
22 | C=C[C@@H](C)[C@@H](OC(=O)Nc1ccc(SC)cc1)c1ccc(OCCO)cc1 | 0.241
23 | C=C(/C(=C/C[C@@H](OC(=O)c1ccncc1)c1cccc(OCCO)c1)c1cnc2ccccc2c1)C(C)C | 0.199
24 | O=c1cccc(-c2ccco2)o1 | -0.397
25 | O=C1C2C=CC(C(O)c3cc(C(F)(F)F)cc(C(F)(F)F)c3)N(Nc3ccccc3F)C2C(=O)N1c1ccccc1 (stereo not given) | -0.746
26 | O=C(N1CCOCC1)[C@@]1(CCS(=O)(=O)c2ccccc2)N=C(c2ccc(OCCCO)cc2)O[C@H]1c1ccccc1 | -0.679
27 | COCCCNC(=O)[C@@]1(Sc2ccc(C)cc2)CC(=O)N(C(C)C)[C@@H]1c1ccc(CO)cc1I | 1.61
28 | C=C(C)[C@@H]1CC=C(C(O)C2C=CC3C(=O)N(c4ccccc4)C(=O)C3N2Nc2ccc(C#N)cc2)CC1 (stereo not given in full) | -0.66
29 | C=C(COC)/C(=C/C[C@@H](OC(=O)c1ccncc1)c1ccccc1OCCO)c1cc(C(=O)OC)ccc1OC | 0.171
30 | CC(C)C[C@@H]1NC(=O)[C@@H]2C[C@H](C(=O)NCCCCCC[N+](C)(C)C)[C@H](c3cccc(OCCO)c3)N2C1=O | -0.797
